# The list is not random: actives were taken first. Their share in the collection is about 2.7%.
# Tau ThT inhib = blocks human tau fibril formation measured by thioflavin T; P10636; recombinant tau K18 P301L, heparin-induced fibrillization, ThT fluorescence; Potency, µM (doses to about 57.4 µM), without a hit: at the top dose activity, negative = inhibition, most hits filed as inhibitors; hit rate 2.1% among 270,000; AID 1460; also: potency is read from the fitted curve at half-maximal effect; nearly all actives have a fitted effect of over 55% in size
# Target sequence (P10636 561-689 P618L limits assumed): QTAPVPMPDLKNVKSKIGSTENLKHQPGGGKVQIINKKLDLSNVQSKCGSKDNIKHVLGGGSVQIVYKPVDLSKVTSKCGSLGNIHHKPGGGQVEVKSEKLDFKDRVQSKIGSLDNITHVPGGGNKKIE
#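 Tau K18 P301L fragment (15 uM unlabeled plus 0.24 uM Alexa 594-labeled) in 100 mM sodium acetate pH 7 with compound, fibrillization induced by 20 uM heparin for 6 hr at 37 C. Thioflavin T (30 uM) added, fluorescence read after 1 hr (ex 450, em 510 nm).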
# Coupling enz = counter-screen for Giardia aldolase inhibitors: coupling enzyme system | coupling enzyme system counterscreen, AmpLite Red fluorescence | activity change, negative = inhibition, % at 58.2 µM, hits read low | hit rate 0.67% among 290,000 | AID 2472; in the data active = activity change below about -30%
#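 Activity here indicates interference with the coupling reaction, not aldolase inhibition. Compounds at 57.5 uM final met coupling enzymes for 10 min at RT; substrate and AmpLite Red detection followed, with a 525/598 nm fluorescence read after 20 min.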
# Tau fluor cs = counter-screen for tau fibril formation inhibitors; tau K18 P301L (four-repeat tau fragment) Alexa594 fluorescence, heparin fibrillization; Potency, µM (top dose mostly 57.7 µM), for the others: at the top dose activity change, negative = decrease; hit rate 0.93% among 280,000; AID 1463; also: potency is read from the fitted curve at half-maximal effect; nearly all actives have a fitted effect of over 55% in size
#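 Human K18 P301L tau (15 uM unlabeled plus 0.24 uM Alexa 594-labeled, final) in 100 mM sodium acetate pH 7 was mixed with compound and 20 uM heparin and incubated 6 hr at 37 C.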
# Tau fibril FP = inhibitors of human tau fibril formation; AID 1468; Potency, µM (titrated, usually from 57.7 µM), inactives show top-dose activity, negative = inhibition, hits mostly inhibitors; K18 P301L tau heparin fibrillization, Alexa594 FP, 6 h; hit rate 0.39% among 280,000; P10636; also: potency is read from the fitted curve at half-maximal effect; nearly all actives have a fitted effect of over 55% in size
#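 Steps: dispense K18 P301L tau (15 uM plus 0.24 uM Alexa 594 tracer, final) in pH 7 sodium acetate; add compound; add heparin (20 uM final); incubate 6 hr, 37 C; add ThT (30 uM final); after 1 hr ambient, read FP.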
# Starred values were filed as active, the others as inactive; ? = inconclusive; nt = not tested or not shown; [ ] = another dose, or the depositor's remark. Unless noted, calls follow the shape of the dose curve; as a rule, active = well fitted curve in the direction sought with a large enough effect; inconclusive = small, poorly fitted or top-dose-only effect, or another doubt; inactive = no such curve, though single readings can be large; an effect the other way counts as inactive or inconclusive. % is scaled to controls: 0 for no effect and ±100 for the full control effect.
SMILES,Tau ThT inhib,Coupling enz,Tau fluor cs,Tau fibril FP
O=C1NC(=S)N/C1=C\C=C\c1ccccc1,nt,-3,1%,-4%
Cc1nn(-c2ccccc2)c(N2CCCC2)c1/C=N/Nc1ccc(S(N)(=O)=O)cc1[N+](=O)[O-],5µM*,-1,14µM*[quencher],-5%
CN(C)c1ccc(/C=C/c2cccc[n+]2[O-])cc1,-4%,0,-4%,2%
CCc1ccc2oc(C(=O)N(Cc3ccc(N(C)C)cc3)Cc3ccco3)c(C)c2c1,?,nt,?,-1%
FC(F)Oc1ccc(-c2csc(NNC3=NCCCCC3)n2)cc1,28µM*,-4,-29%,?
NC[C@@H]1O[C@@H](O[C@H]2[C@H](O)[C@H](O[C@@H]3O[C@H](CO)[C@@H](O)[C@H](N)[C@@H]3O)[C@@H](N)C[C@H]2N)[C@H](N)C[C@@H]1O,nt,2,nt,nt
CCOC(=O)c1ccccc1NC(=O)N1CC(C)Oc2ccc(C)cc21 (stereo not drawn),1%,nt,2.8µM*[quencher],?
CC(=O)c1ccc(NC(=O)CSc2nccn2C2CCCC2)cc1,-18%,nt,-17%,-10%
CC(=O)c1c(C)c(C)c2n1CCn1c(C)ccc1-2,16µM*,-25,?,-17%
COc1ccc(-c2csc(N3N=C(C)C(C)C3=O)n2)cc1 (stereo not drawn),?,0,-10%,3%
COc1ccc(NC(=O)c2c(C)oc3ccc(O)c(CN4CCN(Cc5ccccc5)CC4)c23)cc1Cl,-9%,nt,?,-10%
COc1cc(NCCCCCCCN)c2ncccc2c1,7%,-37*,-3%,5%
C/C(=N\Nc1nc2ccccc2[nH]1)c1ccc2c(c1)OCO2,?,-4,?,9%
O=C(Nc1ccccc1F)Nc1cc(S(=O)(=O)N2CCOCC2)ccc1N1CCCC1,-6%,0,-23%,3%
Cc1ccc(NC(=O)Nc2nnc(Cc3ccc([N+](=O)[O-])cc3)s2)cc1C,?,-1,5µM*[quencher],?
C/C(=N\NC(=O)c1ccc(O)cc1)c1ccc2c(c1)Nc1ccccc1S2,4.5µM*,-1,11µM*[quencher],-8%
O=[N+]([O-])c1ccccc1-c1cc(-c2cc(Cl)ccc2O)n[nH]1,?,0,14µM*[quencher],?
Cc1cccc(S(=O)(=O)Nc2cccc3c2C(=O)c2ccccc2-3)c1,?,0,?,-11%
CC(C)C(=O)N1CCN(c2ccc([N+](=O)[O-])c(NC(C)c3ccccc3)c2)CC1 (stereo not drawn),16µM*,-11,-24%,2%
CCN1CCc2nc3sc(C(=O)Nc4cccc(Cl)c4C)c(N)c3cc2C1,10µM*,nt,?,4%
CC(=O)NCc1ccc(S(=O)(=O)NC(C(=O)O)C(C)C)cc1 (stereo not drawn),25µM*,1,-10%,?
COc1cc(C2CC(=O)Nc3c2c(C)nn3-c2nncc(-c3ccc(C)cc3)n2)cc(OC)c1OC (stereo not drawn),-7%,nt,-10%,-12%
CC(=O)c1c(C)[nH]c(C(=O)Nc2ccc(C)c(S(=O)(=O)Nc3ccc(C)cc3C)c2)c1C,-12%,-6,22µM*[quencher],?
Cc1ccc(C(=O)/C=C/c2cn(CC(O)CN3CCCCCC3)c3ccccc23)cc1 (stereo not drawn),13µM*,nt,?,-21%
COc1ccc2nc(SC)c(C#N)cc2c1,2%,1,-2%,1%
SMILES,Tau ThT inhib,Coupling enz,Tau fluor cs,Tau fibril FP
CCOC(=O)SC1=N/C(=C\c2ccc(N(C)C)cc2)C(=O)S1,4.5µM*,1,-21%,1%
CC1=NN(c2nc(-c3ccc(C)cc3)cs2)C(=O)C1N=Nc1cccc(O)c1 (stereo not drawn),1.8µM*,-1,?,-16%
c1csc(CNc2ccc3c(c2)OCCO3)c1,?,-31*,-15%,0%
COc1cc(NC(C)=O)c2ncccc2c1[N+](=O)[O-],-1%,-66*,-6%,0%
CCCCN(CCCC)S(=O)(=O)c1ccc(NS(=O)(=O)c2ccc(NC(C)=O)cc2)cc1,?,12,?,22µM*
CC(=O)c1ccc(N2C(=O)Nc3ccccc3S2(=O)=O)cc1,-4%,nt,-4%,-2%
COCCCn1c(-c2ccco2)nc2ccccc2c1=O,-9%,0,-2%,7%
C=CCc1cccc(C2C(C)CCC3C(=O)N4C(Cc5c([nH]c6ccccc56)C4c4cc(OC)c(OC)c(OC)c4)C(=O)N32)c1 (stereo not drawn),-14%[11.5 µM],-1,?,0%[11.6 µM]
O=C1NN(c2cccc(Br)c2)C(=O)/C1=C/c1ccc(-c2cc([N+](=O)[O-])ccc2O)o1,2.8µM*,7,4.5µM*[quencher],?
CC1(C)OC(c2ccccc2)=C/C(=C\C=N\NC(=O)c2ccncc2)O1,11µM*,-1,?,?
C=C[C@H](C)[C@](C)(O)c1ccccc1,5%,1,-2%,-3%

# Screening results from PubChem.
